# An excerpt weighted towards active compounds, which were near 1.4% of everything screened.
# PINK1 expr mod = modulators of PINK1 expression; 410,000 compounds, 0.2% hits; Potency, µM (top dose mostly 76.6 µM), for inactives: at the top dose activation (PINK1 increase), most hits filed as activators; PINK1 immunofluorescence, high-content cytometry, 24 h; active = well fitted activation curve with a large enough effect; inconclusive = small, poorly fitted or top-dose-only effect; cell line not stated here; note: potency is the fitted concentration of half-maximal effect; % of control where 0% means no effect; nearly all actives have a fitted effect of over 65% in size
#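 A stable cell line was treated with compounds at 5 concentrations for 24 hours, with CCCP as control. PINK1 levels and mitochondrial localization were measured by immunofluorescence with mitochondrial, cell and nuclear markers after fixation, read by laser-scanning cytometry.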
# CCT modulator = cytosolic chaperonin activity modulation. 360,000 compounds, 0.3% hits. activity change, % (no concentration beside the values), hits read low. purified chaperonin ATPase assay, HTRF ADP detection, 30 min; in the data active = activity change below about -30%; note: % is set by controls: 0 for no effect and ±100 for the full control effect
#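 TRiC (40 or 20 nM final, by batch activity) in 30 mM Tris pH 7.4, 100 mM KCl, 5 mM MgCl2, 1 mM DTT was treated with compound at 76 uM single dose, then 10 uM ATP, 30 min at 37 °C. ADP was read by HTRF Transcreener.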
# p53 reactivator = restores transcriptional activity of mutant p53. Potency, µM (series often up to 92.2 µM), for the others: at the top dose activity change, positive = activation, actives largely listed as activators. H1299 p53-A138V BP100-luciferase reporter, luminescence, 24 h. 320,000 compounds, 0.063% hits; note: potency is the fitted concentration of half-maximal effect; % of control where 0% means no effect; nearly all actives have a fitted effect of over 45% in size
#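 p53-null H1299 cells stably carrying temperature-sensitive p53-A138V and a BP100-luciferase reporter were pinned with compounds (4-point, 1:5 series) and held 24 hrs at 37 deg C. Luminescence was read 10 min after detection reagent.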
# ASM inhibitor = inhibitors of human secretory acid sphingomyelinase | P17405 | placental ASM, HMU-PC fluorogenic substrate, 60 min | Potency, µM (top dose mostly 57.5 µM), inactives show top-dose activity change, negative = inhibition, usual class: inhibitors | 340,000 compounds, 0.006% hits | AID 504937; note: potency is the fitted concentration of half-maximal effect
# Target sequence (P17405 47-631 limits assumed): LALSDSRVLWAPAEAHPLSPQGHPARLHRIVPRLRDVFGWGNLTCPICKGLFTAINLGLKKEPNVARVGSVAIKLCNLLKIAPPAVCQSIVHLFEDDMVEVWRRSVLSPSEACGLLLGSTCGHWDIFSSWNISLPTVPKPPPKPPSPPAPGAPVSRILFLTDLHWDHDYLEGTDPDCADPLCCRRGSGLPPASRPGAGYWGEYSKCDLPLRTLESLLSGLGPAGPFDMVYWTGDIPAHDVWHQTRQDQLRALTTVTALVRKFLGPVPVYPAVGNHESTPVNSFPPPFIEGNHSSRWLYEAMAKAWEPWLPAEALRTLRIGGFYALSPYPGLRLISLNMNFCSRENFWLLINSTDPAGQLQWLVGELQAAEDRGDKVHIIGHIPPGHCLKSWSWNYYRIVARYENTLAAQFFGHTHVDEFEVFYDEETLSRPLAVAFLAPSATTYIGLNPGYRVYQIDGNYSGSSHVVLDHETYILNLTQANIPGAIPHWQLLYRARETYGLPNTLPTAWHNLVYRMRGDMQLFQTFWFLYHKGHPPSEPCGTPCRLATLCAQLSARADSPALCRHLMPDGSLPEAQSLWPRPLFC
#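 Human placenta-derived ASM enzyme was preincubated with compound for 10 minutes at room temperature, then given fluorogenic substrate HMU-PC0 (9 uM final) for 60 minutes at 37 °C; a pH 10 stop preceded fluorescence reading at Ex 386/Em 447 nm.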
# MmCpn inh = blocks the Methanococcus maripaludis chaperonin Mm-Cpn; purified Mm-Cpn ATPase, ADP Transcreener TR-FRET; Potency, µM (top dose mostly 76.9 µM), without a hit: at the highest dose activity, negative = inhibition, actives largely listed as inhibitors; 330,000 compounds, 0.031% hits; AID 504842; note: potency is the fitted concentration of half-maximal effect; % is set by controls: 0 for no effect and ±100 for the full control effect; nearly all actives have a fitted effect of over 80% in size
#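 Reaction buffer contained 30 mM Tris pH 7.4, 100 mM KCl, 5 mM MgCl2 and 1 mM DTT. Mm-CPN (25 nM final) hydrolysed 10 uM ATP over 30 min at 37°C; ADP was read by HTRF.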
# ALOX12 inh = blocks human arachidonate 12S-lipoxygenase. purified 12hLO, xylenol orange hydroperoxide absorbance. Potency, µM (series often up to 108 µM), for the others: top-dose activity change, negative = inhibition, hits mostly inhibitors. 580,000 compounds, 1.1% hits. AID 1671190. P18054; note: potency is the fitted concentration of half-maximal effect; % is set by controls: 0 for no effect and ±100 for the full control effect
#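 Purified human 12hLO (150 nM final) in 25 mM Hepes, 0.01% Triton X-100, pH 7.0 was preincubated 15 min at room temperature with compound. Then 40 uM arachidonic acid was added, 30 min. Hydroperoxide was read by Fe-XO absorbance ratio 573/405 nm.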
# * hit, by the source's call; ? = inconclusive; . = not tested or not shown; [ ] = remark or other dose. Unless noted, calls come from the whole dose curve; as a rule, active = well fitted curve in the direction sought with a large enough effect; inconclusive = small, poorly fitted or top-dose-only effect, or another doubt; inactive = no such curve, though single readings can be large; an effect the other way counts as inactive or inconclusive.
SMILES,PINK1 expr mod,CCT modulator,p53 reactivator,ASM inhibitor,MmCpn inh,ALOX12 inh
S=c1[nH]nc(COc2ccc(Cl)cc2)n1Cc1ccccc1,6%,-2,-2%,3%,-2%,-5%
CCCCn1c(N)c(N(C)C(=O)Cn2c(CC)nc3ccccc32)c(=O)[nH]c1=O,.,.,.,.,.,-11%
CC(=O)N1CCN(c2ccc(NC(=O)COc3c(C)cc(C)cc3Cl)cc2)CC1,.,.,.,.,.,13µM*
CSc1ccc(C2=NN(C(=O)C(C)C)C(c3ccc4nccnc4c3)C2)cc1 (centres undefined),.,.,.,.,.,-38%
O=c1[nH]c2cc3c(cc2c(=O)n1CCCc1nc(-c2ccc(C(F)(F)F)cc2)no1)OCO3,.,.,.,.,.,-1%
COCCNC(=O)c1cc(-c2ccccn2)nc2ccccc12,.,.,.,.,.,3%
Cc1cc2ccccc2n1CCNC(=O)COc1ccccc1,0%,-32*,-18%,3%,-22%,?
Cc1cc(NCCOCCO)n2ncc(-c3ccc(Cl)cc3)c2n1,0%,-2,40µM*,7%,-8%,33%
CC(=O)c1ccc(NC(=O)c2ccc(Cl)cc2N2CCCC2=O)cc1,.,.,.,.,.,-21%
COc1ccccc1OCc1nnc(SCC(=O)Nc2ccc(C)cc2)n1C,1%,-1,-6%,-1%,-2%,2%
Cc1ccc(C2=CC(=O)CC(c3ccccc3)C2)cc1 (centres undefined),.,.,.,.,.,8%
O=S(=O)(NNc1ccc(Cl)nn1)c1ccc(F)cc1,0%,-69*,16%,-1%,1%,1.3µM*
CCOC(=O)COc1cc(C)cc2oc(=O)cc(-c3ccccc3)c12,.,.,.,.,.,-4%
N#Cc1nc(-c2ccccc2)oc1NCc1ccccc1,.,.,.,.,.,-15%
CCn1cc(/C=N\NC(=O)Cc2ccc([N+](=O)[O-])cc2)c(C)n1,-1%,-39*,5%,7%,-5%,13%
O=C(O)C(c1c[nH]c2cc(Br)ccc12)N1CCCN(c2ccc(C(F)(F)F)cn2)CC1 (centres undefined),.,.,.,.,.,25µM*
COc1ccc(Cl)cc1NC(=O)COc1ccccc1Br,.,.,.,.,.,10%
COc1ccc2nc(C[C@@H]3C[C@@H](C(C)C)[C@H](CNC4CCCCC4)C=C3C)[nH]c2c1,.,.,.,.,.,-27%[176 µM]
CCn1c(SCc2cccc(C(F)(F)F)c2)nnc1-c1ccco1,-2%[38.3 µM],-2,16%,2%,0%,50µM*
CCCc1nnc(SCC(=O)O)n1/N=C/c1ccc2c(c1)OCO2,0%[38.3 µM],-63*,4%,-1%,1%,10%
Cc1ccc2c(c1)c1c3n2CCN(C(=O)C2CC2)C3CCC1 (centres undefined),0%,0,7%,13%,-3%,?
O=C(N/N=C/c1ccsc1)c1ccc(-c2ccccc2)cc1,.,.,.,.,.,26%
CCCCc1ccc(NC(=O)Nc2cc(C)nn2C)cc1,4%,-111*,-7%,-1%,1%,.
Cc1ccccc1NC(=O)CCc1c(C)nn(-c2ccc(N3CCCC3)nn2)c1C,.,.,.,.,.,-5%
COc1ccc2[nH]cc(CCNc3cc(-c4cccnc4)ncn3)c2c1,-1%,.,.,.,.,32µM*
SMILES,PINK1 expr mod,CCT modulator,p53 reactivator,ASM inhibitor,MmCpn inh,ALOX12 inh
Cc1cccc2nc(CNC(=O)CC3C(=O)NCCN3Cc3cccc(F)c3)cn12 (centres undefined),1%,-43*,-1%,-1%,-1%,-2%
Cc1csc2nc(O)c(C(=O)NC3CCCCCC3)c(=O)n12,1%,-35*,0%,-5%,-3%,-1%
Cc1ccccc1NC(=O)Cc1nc(COC(=O)C(C)C)cs1,-1%,0,-1%,3%,-2%,-9%
COc1cc(NC(=O)c2ccccc2)c(OC)cc1NC(=O)CCc1ccc(-c2ccccc2)o1,.,.,.,.,.,-3%
Cc1ccccc1C(=O)N1CC2(Cc3ccccc3N([S+](C)(=O)[O-])C2)C1,.,.,.,.,.,45µM*
Clc1ccc(N2CCN(Cc3ccc(Br)o3)CC2)cc1,9%,0,.,1%,1%,0.89µM*
CCCCCC1CCC(c2ccc(OC(=O)c3ccco3)cc2)CC1 (centres undefined),.,.,.,.,.,9%
COc1ccc(C2=Nc3ccccc3NC(=O)C2N(CCc2cc(OC)cc(OC)c2)C(C)=O)cc1 (centres undefined),2%,1,.,.,.,?
COc1ccc(CC(=O)N2CCN(C(=O)Cc3ccc(OC)cc3)CC2)cc1,-2%,1,5%,-1%,1%,0%
O=C1OCC2(CCN(Cc3c[nH]c4ccccc34)C2)N1Cc1ccccc1 (centres undefined),.,.,.,.,.,50µM*
CC(C)(C)c1ccc(C(=O)NC(=S)NNC(=O)c2cccs2)cc1,4%,3,20%,-1%,1%,40µM*
O=C(Cc1cccs1)N/N=C/c1ccco1,0%,1,19%,1%,0%,-5%
COc1ccc(NC(=O)CSC2=C(C#N)C(c3ccco3)C3=C(CCCC3=O)N2)c(OC)c1 (centres undefined),1%,-1,11%,13%,0%,18µM*
CCCN1C(=O)S/C(=C\c2ccc(N3CCOCC3)cc2C)C1=O,.,.,?,.,0%,.
O=C(Cn1cc(C(=S)N2CCOCC2)c2ccccc21)N1CCOCC1,-2%,-4,.,3%,.,?
O=C(CNC(=O)NC(Cc1c[nH]c2ccccc12)C(=O)O)Nc1ccc2ccccc2c1 (centres undefined),.,.,.,.,.,-1%
COc1cc(-n2c(-c3ccccc3)n[nH]c2=S)c(OC)cc1Cl,-1%,1,-3%,-2%,-10%,28µM*
O=c1[nH]c(=S)[nH]nc1Cc1ccc(Cl)c(Cl)c1,0%,1,3%,3%,1%,6.3µM*
CCCc1ccc(C(C)NC(=S)NCc2ccc(F)cc2)cc1 (centres undefined),?,-2,-4%,-11%,-6%,32µM*
Cc1ccccc1CC(=O)Nc1cc(C(C)(C)C)on1,5%,-2,.,1%,-1%,5µM*
O=[N+]([O-])c1ccc(NS(=O)(=O)c2ccc(Cl)c(Cl)c2)cc1,16µM*,-1,.,.,.,?
Cn1ccnc1SCC(=O)NC12CC3CC(CC(C3)C1)C2,.,-1,4%,23%,-5%,11%
O=C(OCc1cccc([N+](=O)[O-])c1)c1ccc(OC(F)(F)F)cc1,.,.,.,.,.,10%
CSc1nnc(-c2ccco2)c(-c2ccco2)n1,-2%,0,?,-1%,-2%,22µM*
Cn1c(=O)[nH]c2c(nc(-c3ccc(Cl)cc3)n2CCc2ccccc2)c1=O,.,.,.,.,.,12%

# Screening results as filed in PubChem BioAssay.
